DUX4 inh: blocks DUX4-driven transcriptional activation; 293T-iDUX4 ZSCAN4-Gaussia luciferase reporter, 24 h; active compounds read low; activity change, negative = inhibition, % (test concentration not listed); 37,000 tested, 0.8% active;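 active = mean inhibition of at least 10% in the main channel, exceeding the control channel by a set limit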
Each line names hits and unclear results; the compound was inactive in the other large screens. Shown is part of a subset that was picked to be rich in hits.

O=C(O)[C@@H]1[C@@H](CO)[C@@H]2Cn3c(ccc(-c4ccncc4)c3=O)[C@H]1N2C(=O)C1CC1	none
COC(=O)[C@@H]1[C@@H](CO)[C@@H]2Cn3c(ccc(-c4cccnc4)c3=O)[C@H]1N2S(=O)(=O)c1ccccc1C	none
O=C([C@H]1N[C@H]2c3cccc(=O)n3C[C@H]2[C@@H]1CO)N1CCCCC1	none
COC(=O)[C@@H]1[C@@H](CO)[C@@H]2Cn3c(ccc(-c4cncnc4)c3=O)[C@H]1N2S(=O)(=O)c1ccccc1C	DUX4 inh -16.5
O=C(Cc1ccncc1)N1CCCCN2[C@H](CO)[C@@H](c3ccc(C#Cc4ccccc4F)cc3)[C@H]2C1	DUX4 inh -27.9
O=C(Cc1ccncc1)N1CCCCN2[C@@H](CO)[C@@H](c3ccc(-c4ccncc4)cc3)[C@@H]2C1	none
COC(=O)[C@H]1[C@H](CO)[C@H]2Cn3c(ccc(-c4cccnc4)c3=O)[C@@H]1N2S(=O)(=O)c1ccccc1C	none
COC(=O)[C@@H]1[C@@H](CO)[C@@H]2Cn3c(ccc(C4=CCCC4)c3=O)[C@H]1N2CC1CCCCC1	none
O=C(Cc1ccccc1)N1CC2(C1)[C@@H](c1ccccc1)[C@H](CO)N2Cc1cccc(F)c1	none
O=C(Cc1ccncc1)N1CCCCN2[C@H](CO)[C@H](c3ccc(-c4ccncc4)cc3)[C@@H]2C1	none

Compound activity as filed in PubChem.
